In PubChem BioAssay AID1259420 (Broad Institute, 2018):
The campaign covered roughly 1,000 compounds. About 250 (25%) were called active. Another 31% or so got no clear call; they are omitted. A selection follows. Potency and affinity values are given separately. Unmarked numbers belong to inactive results. No rule for the calls is given here.

Test: compound activity on host-cell Toxoplasma growth – dose response (AID 1259420);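 also: host cells were HeLa; final incubation lasted 72 hours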
Details: Toxoplasma gondii growth in host cells, no IFN-gamma

CC(C)n1c(C(=O)N2CCN(c3ccncc3)CC2)cc2c1c1ccccc1n2C
max activity (at 19.5 µM unless noted): 37.4%

COc1ccccc1C#Cc1ccc([C@@H]2[C@H](CO)N3CCCCN(C(=O)C4CCC4)C[C@@H]23)cc1
max activity (at 19.5 µM unless noted): 17.3%

CS(=O)(=O)N1CCO[C@@H]2CN(C(=O)Cc3ccccn3)CC[C@H]2C1
max activity (at 19.5 µM unless noted): -18.9% [at 1.2 µM]

Cn1c([N+](=O)[O-])cnc1COC(N)=O
max activity (at 19.5 µM unless noted): -13.4% [at 0.6 µM]

N#C[C@H]1N[C@@H](CO)[C@@H]1c1ccc(C#CC2CCCCC2)cc1
max activity (at 19.5 µM unless noted): 28% [at 21 µM]

C=CC[C@@H]1CC=C[C@@H](C)N1C(=O)CCn1c(C)cc(C)nc1=O
max activity (at 0.16 µM): 10.8%
max activity (at 10 µM): -10.5%

Oc1[nH]c2ccccc2c1N=Nc1nc(Nc2ccccc2)nc(N2CCOCC2)n1
max activity (at 19.5 µM unless noted): -17.4% [at 5 µM]

COc1cccc(-c2ccc3c(c2)[C@H]2[C@H](CCN2S(=O)(=O)c2ccccc2F)[C@H](CO)N3)c1
max activity (at 19.5 µM unless noted): 10%

O=C(c1cnccn1)N1CC(=O)N2[C@H](C1)[C@H](c1ccc(/C=C/c3ccccc3)cc1)[C@@H]2CO
max activity (at 19.5 µM unless noted): 11.5% [at 0.16 µM]

O=S1(=O)c2ccccc2OCC2(CCN(Cc3ccc(F)cc3)CC2)CN1CC1CC1
max activity (at 19.5 µM unless noted): 28.5%

COCC#Cc1ccc([C@H]2[C@H](CO)N3CCCCN(C(=O)NC4CCCC4)C[C@@H]23)cc1
max activity (at 19.5 µM unless noted): -13.1% [at 10 µM]

O=C(Nc1ccc2c(c1)OCO2)N1C[C@@H]2N[C@H](C1)C2c1ccc(C=Cc2ccccc2)cc1 (stereo partly specified)
max activity (at 19.5 µM unless noted): 38% [at 10 µM]

CN1C(=O)c2cc(NC(=O)c3cccc(F)c3)ccc2OC[C@H]2O[C@@H](CC(=O)NCC3CCCCC3)CC[C@H]21
max activity (at 0.16 µM): 4.44%
max activity (at 5 µM): -19.3%
max activity (at 19.5 µM): -5.09%

CN1C(=O)c2cc(NC(=O)c3cccc(F)c3)ccc2OC[C@@H]2O[C@H](CC(=O)NCC3CCCCC3)CC[C@@H]21
max activity (at 19.5 µM unless noted): -23.6% [at 10 µM]

CN1C(=O)c2cc(NC(=O)c3cccc(F)c3)ccc2OC[C@H]2O[C@@H](CC(=O)NCC3CCCCC3)CC[C@@H]21
max activity (at 19.5 µM unless noted): -18% [at 2.6 µM]

COc1cccc(C(=O)Nc2ccc3c(c2)C(=O)N(C)[C@H]2CC[C@@H](CC(=O)N[C@@H](C)c4ccccc4)O[C@H]2CO3)c1
max activity (at 19.5 µM unless noted): 8.03% [at 0.3 µM]

CN1C(=O)c2cc(NC(=O)c3cccc(F)c3)ccc2OC[C@@H]2O[C@@H](CC(=O)NCC3CCCCC3)CC[C@@H]21
max activity (at 19.5 µM unless noted): -20.9% [at 2.6 µM]

CC(C)c1cccc(NC(=O)C[C@H]2CC[C@H]3[C@@H](COc4ccc(NS(=O)(=O)c5ccccc5Cl)cc4C(=O)N3C)O2)c1
max activity (at 19.5 µM unless noted): -22.8% [at 10 µM]
